NR2F2 inh – NR2F2 transcriptional activity inhibitors, primary screen, cell-based, luciferase reporter, HEK293T, luminescence. COUP transcription factor 2 (Homo sapiens), P24468. HEK293T NGFI-A luciferase reporter. inhibition, % at 8.6 µM. hit rate 0.7% among 370,000. AID 686940, 2013;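 active means inhibition above a per-plate cutoff, mean inhibition of test wells between control levels plus 3 SD, cut at about 38% in these data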;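 further: cells cotransfected with COUP-TFII expression vector driving the NGFI-A reporter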
SRC2 inh – inhibition of GAL4-SRC2 driven luciferase reporter, primary screen, SRC2 inhibitor project, cell-based, luminescence. HEK293 GAL4-SRC2 luciferase reporter. AID 651957, 2012. inhibition, % at 9 µM. Nuclear receptor coactivator 2 (Homo sapiens), Q15596. hit rate 0.17% among 370,000;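 active means inhibition above the mean inhibition of all tested compounds plus 3 SD, set per campaign, cut at about 52% in these data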
NR5A2 inv ag – LRH-1 (NR5A2) inverse agonists, primary screen, cell-based, luminescence, HEK293T, StAR-luciferase reporter | hit rate 0.13% among 360,000 | inhibition, % at 3.6 µM | Nuclear receptor subfamily 5 group A member 2 (Homo sapiens), O00482 | LRH-1 transfected, 24 h;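 active means inhibition above the mean inhibition of all tested compounds plus 3 SD, cut at about 73% in these data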
SRC3 inh – SRC3 coactivator transcriptional activity inhibitors, primary screen, cell-based, luminescence | Nuclear receptor coactivator 3 (Homo sapiens), Q9Y6Q9 | HEK293 GAL4-SRC3 luciferase reporter | inhibition, % at 3.6 µM | hit rate 0.17% among 360,000 | AID 588352, 2011;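 active means inhibition above a per-campaign cutoff, the mean of all compounds plus 3 SD, cut at about 60% in these data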;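 further: higher means less SRC3-driven luciferase light from the GAL4 reporter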
Target sequence (Q9Y6Q9 whole entry, looked up, the tested form may be a part): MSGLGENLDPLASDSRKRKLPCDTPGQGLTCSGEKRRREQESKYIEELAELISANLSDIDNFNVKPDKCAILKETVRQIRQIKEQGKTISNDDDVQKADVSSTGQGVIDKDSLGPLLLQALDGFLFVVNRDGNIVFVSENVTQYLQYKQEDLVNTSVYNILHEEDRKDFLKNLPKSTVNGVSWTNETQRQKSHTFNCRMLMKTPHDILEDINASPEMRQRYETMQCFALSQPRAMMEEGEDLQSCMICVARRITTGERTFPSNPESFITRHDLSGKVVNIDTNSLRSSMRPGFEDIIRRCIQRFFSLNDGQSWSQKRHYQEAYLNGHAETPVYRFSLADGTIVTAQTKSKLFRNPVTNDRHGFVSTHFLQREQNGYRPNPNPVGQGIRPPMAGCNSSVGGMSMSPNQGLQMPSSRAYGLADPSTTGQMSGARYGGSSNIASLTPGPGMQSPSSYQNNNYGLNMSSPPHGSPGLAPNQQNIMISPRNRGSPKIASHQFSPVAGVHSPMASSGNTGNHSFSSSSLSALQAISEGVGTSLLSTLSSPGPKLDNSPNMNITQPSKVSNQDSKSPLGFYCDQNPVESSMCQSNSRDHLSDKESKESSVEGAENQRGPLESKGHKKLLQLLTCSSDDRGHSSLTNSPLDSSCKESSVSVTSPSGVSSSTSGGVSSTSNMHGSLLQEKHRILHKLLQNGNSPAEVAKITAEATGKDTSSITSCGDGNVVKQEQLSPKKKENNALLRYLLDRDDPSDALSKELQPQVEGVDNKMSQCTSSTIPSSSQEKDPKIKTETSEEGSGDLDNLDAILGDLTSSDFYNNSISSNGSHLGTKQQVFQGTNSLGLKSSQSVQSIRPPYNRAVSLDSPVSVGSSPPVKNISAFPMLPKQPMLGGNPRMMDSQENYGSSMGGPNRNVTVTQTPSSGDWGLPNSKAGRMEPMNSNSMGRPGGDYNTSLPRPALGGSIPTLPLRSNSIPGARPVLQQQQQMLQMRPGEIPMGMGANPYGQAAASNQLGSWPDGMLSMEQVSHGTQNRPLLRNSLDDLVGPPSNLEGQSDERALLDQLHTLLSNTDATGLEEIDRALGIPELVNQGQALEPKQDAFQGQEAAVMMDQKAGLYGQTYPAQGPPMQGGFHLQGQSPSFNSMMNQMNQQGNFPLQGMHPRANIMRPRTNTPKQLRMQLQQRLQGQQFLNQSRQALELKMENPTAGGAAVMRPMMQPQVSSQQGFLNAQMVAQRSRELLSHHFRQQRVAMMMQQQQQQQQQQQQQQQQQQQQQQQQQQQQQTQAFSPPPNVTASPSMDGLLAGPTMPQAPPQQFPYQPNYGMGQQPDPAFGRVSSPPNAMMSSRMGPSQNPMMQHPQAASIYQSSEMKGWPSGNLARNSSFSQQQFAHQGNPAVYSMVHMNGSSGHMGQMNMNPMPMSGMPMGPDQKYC
NCOA1 inh – SRC1 coactivator transcriptional activity inhibitors, primary screen, cell-based, luminescence. Nuclear receptor coactivator 1 (Homo sapiens), Q15788. HEK293 GAL4-SRC1 luciferase reporter. inhibition, % at 3.6 µM. hit rate 0.12% among 360,000. AID 588354, 2011;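 active means inhibition above the campaign mean plus 3 SD, with each screening campaign given its own cutoff, cut at about 60% in these data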
VP16 Luc counter – Gal4-VP16 luciferase reporter inhibitors, counter-screen for COUP-TFII antagonist project, cell-based, luminescence, HEK293 | shares compounds with NR2F2 inh | inhibition, % at 8.5 µM | hit rate 25% among 2,500 | AID 687007, 2013; in the data active means inhibition above about 13%
NR2F2 inh conf – NR2F2 transcriptional activity inhibitors, confirmation, cell-based, luciferase reporter, HEK293, triplicate; shares compounds with NR2F2 inh; HEK293 NGFI-A luciferase reporter, luminescence; inhibition, % at 8.5 µM; hit rate 45% among 2,500; AID 687008, 2013;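 active means mean inhibition over three repeats above a set limit taken from the earlier primary screen, cut at about 38% in these data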
Each line names hits and unclear results; the compound was inactive in the other large screens (follow-up assays come after a bar, where shown). Shown are actives, neighbours in structure and some others; about 0.84% of the full set was active somewhere.

CC(=O)c1cc(-c2csc(C=O)c2)c(=O)n2c1CCC2	none (no result: NR5A2 inv ag, SRC3 inh, NCOA1 inh)
CCN1/C(=C/C=C/c2sc3ccccc3[n+]2CC)Sc2ccccc21	none (no result: NR2F2 inh, SRC2 inh)
CCOc1ccc(-n2c(SCC(=O)Nc3cc4oc5ccccc5c4cc3OC)nnc2-c2cccc(Cl)c2)cc1	none (no result: NR5A2 inv ag, SRC3 inh, NCOA1 inh)
Cc1c(C)c2cc(Cl)c(OCC(=O)Nc3ccccn3)cc2oc1=O	none
S=C(NCC1CCCCC1)OC1CCC12CCC(c1ccccc1)CC2 (centres undefined)	none (no result: NR5A2 inv ag, SRC3 inh, NCOA1 inh)
O=C(NCc1cccnc1)c1ccc(COc2ccc(Cl)cc2)cc1	NR2F2 inh 66 | VP16 Luc counter inactive | NR2F2 inh conf inactive
O=C(CN1CCN(C(=O)CNC(=O)c2ccc(-c3ccccc3)cc2)CC1)Nc1ccccc1Cl	NR2F2 inh 50 | VP16 Luc counter inactive | NR2F2 inh conf inactive
FC(F)Sc1ccc(NC(=S)NC(c2ccccc2)c2ccccc2)cc1	none
O=S(=O)(c1ccc(-c2csc(Nc3ccc(F)cc3)n2)cc1)N1CCCC1	NR2F2 inh 46 | VP16 Luc counter inactive | NR2F2 inh conf inactive
C=CCN(c1ccccc1)S(=O)(=O)c1cccc(C(=O)NC2CCN(Cc3ccccc3)CC2)c1	NR2F2 inh 58.3 | VP16 Luc counter inactive | NR2F2 inh conf 43.6
Cc1sc2ncnc(NCCc3ccc(S(N)(=O)=O)cc3)c2c1C	NR2F2 inh 66 | VP16 Luc counter inactive | NR2F2 inh conf 61
Cc1ccc(-c2c[n+]3c(n2-c2ccccc2)CCC3)cc1	NR2F2 inh 60.5 | VP16 Luc counter inactive | NR2F2 inh conf inactive
CN(C(=O)c1cccc(NC(=O)Cc2ccc(NC(=O)C3CCCN(C(=O)CCc4ccccc4)C3)cc2)c1)C1CC1 (centres undefined)	none
Cn1cc(CNCc2cn[nH]c2-c2ccc(F)cc2)c(-c2ccc3c(c2)OCCO3)n1	none
Cc1nn(C)c(C)c1NC(=O)COc1ccc(F)cc1Br	none
Cn1cc(CNCc2ccc(OC(F)(F)F)cc2)c(-c2ccc3c(c2)OCCO3)n1	NR2F2 inh 48 | VP16 Luc counter inactive | NR2F2 inh conf 40
COC(=O)[C@]12C[C@H](CC(=O)N3CCSCC3)C(=O)N(Cc3ccccc3)C1=C[C@H](COCc1ccccc1)O[C@@H]2C	none (no result: NR5A2 inv ag, SRC3 inh, NCOA1 inh)
O=C(Nc1cccc(F)c1)OCCN1CCCC12CCC(c1ccccc1)CC2 (centres undefined)	none (no result: SRC2 inh, NR5A2 inv ag, SRC3 inh, NCOA1 inh)
O=C(Nc1ccccc1)OCCN1C(=O)CCC12CCC(c1ccc(Cl)cc1)CC2 (centres undefined)	none (no result: NR5A2 inv ag, SRC3 inh, NCOA1 inh)
CSc1ccc(CN(C)C(=O)c2cc(S(=O)(=O)NCc3ccccc3)ccc2C)cc1	NR2F2 inh 53.3 | VP16 Luc counter inactive | NR2F2 inh conf inactive
COC(=O)[C@]12C[C@H](CC(=O)NCc3cccc4ccccc34)C(=O)N(Cc3ccccc3)C1=C[C@H](C(C)C)O[C@@H]2C1CC1	none (no result: NR5A2 inv ag, SRC3 inh, NCOA1 inh)
CC(C)(O)C#Cc1ccc(C(=O)N2CCN(c3ccc([N+](=O)[O-])cc3)CC2)cc1	NR2F2 inh 38 | VP16 Luc counter inactive | NR2F2 inh conf inactive
COc1ccc(C(=O)NC2CC3CCCC(C2)N3CC(C)C)cc1OC (centres undefined)	none
Cc1cc2c(c(=O)o1)[C@@]1(C(=O)N(C)c3cccc(Br)c31)C1=C(CCCC1=O)O2	none (no result: NR5A2 inv ag, SRC3 inh, NCOA1 inh)
CCc1ccc(-c2nc(CSCC(=O)N3CCN(c4ccccn4)CC3)c(C)o2)cc1	NR2F2 inh 52 | VP16 Luc counter inactive | NR2F2 inh conf inactive
CCn1c(SCC(=O)NN=Cc2c[nH]c3ccccc23)nc2ccccc21	none (no result: NR5A2 inv ag, SRC3 inh, NCOA1 inh)
COc1ccc2ccccc2c1-c1c(C(=O)c2ccc(Br)cc2)[nH]c(N)c1C(=O)NC1CCCCC1	none (no result: SRC2 inh, NR5A2 inv ag, SRC3 inh, NCOA1 inh)
COc1ccc(CN2CCN(C(=O)c3ccc(S(=O)(=O)NCc4ccco4)cc3)CC2)cc1	NR2F2 inh 45.2 | VP16 Luc counter inactive | NR2F2 inh conf inactive
CC(C)c1ccc(/C=C2\SC(=S)N(CCC(=O)N3CCCCC3CCO)C2=O)cc1 (centres undefined)	NR2F2 inh 41 | VP16 Luc counter inactive | NR2F2 inh conf inactive
Nc1ncnc2c(C3OC(CO)C(O)C3O)c[nH]c12 (centres undefined)	NR2F2 inh 82, SRC2 inh 70, NR5A2 inv ag 100, SRC3 inh 94, NCOA1 inh 94 | VP16 Luc counter 49 | NR2F2 inh conf 81
O=C(O)CCCCCN1C(=O)CSC1=S	NR2F2 inh 45.5, SRC2 inh 80.5 | VP16 Luc counter inactive | NR2F2 inh conf inactive
NC1=NC[C@H](Cc2ccc(O)cc2)N1CCCCC1CCCCC1	NR2F2 inh 38 | VP16 Luc counter 15 | NR2F2 inh conf inactive
CCCNC(=O)c1ccc(N2CCC3(CC2)CC(c2cccc(Br)c2)=NO3)c([N+](=O)[O-])c1	NR2F2 inh 54 | VP16 Luc counter inactive | NR2F2 inh conf inactive
Cc1ccc(C(=O)C2CCN(CC(=O)N3CCCC3)CC2)cc1	none (no result: NR5A2 inv ag, SRC3 inh, NCOA1 inh)
Cc1ccc(NC(=O)C2CCN(S(=O)(=O)c3c(C)noc3/C=C/c3ccco3)CC2)nc1	NR2F2 inh 39 | VP16 Luc counter inactive | NR2F2 inh conf inactive
CN1C(=O)c2cc(NC(=O)c3ccccc3)ccc2OC[C@H]2O[C@@H](CC(=O)NCC3CC3)CC[C@@H]21	none (no result: NR5A2 inv ag, SRC3 inh, NCOA1 inh)
CN(Cc1cn(Cc2ccccc2)nn1)S(=O)(=O)c1ccc(F)cc1Br	none (no result: NR5A2 inv ag, SRC3 inh, NCOA1 inh)
CSc1ccc(CN2CCN(C(=O)c3ccc([N+](=O)[O-])cc3)CC2)cc1	NR2F2 inh 70.5 | VP16 Luc counter inactive | NR2F2 inh conf 43.6
COC(=O)[C@@]12CCCCC=C1N(CCc1ccc(Cl)cc1)C(=O)[C@H]2CC(=O)NCC12CC3CC(CC(C3)C1)C2	none (no result: NR5A2 inv ag, SRC3 inh, NCOA1 inh)
CC(c1ccccc1)n1cc(C(=O)N2CCCC2)nn1 (centres undefined)	none (no result: NR5A2 inv ag, SRC3 inh, NCOA1 inh)
c1ccc(N2CCN(c3c4c(nc5ncnn35)CCC4)CC2)cc1	none
Cc1ccc(-c2csc(NC(=O)c3ccc(S(=O)(=O)N4CCc5ccccc54)cc3)n2)cc1	none
O=C(CCc1ccccc1)N[C@H]1[C@H](OCc2ccccc2)CCC[C@@]12C(=O)N(Cc1ccccc1)c1ccc(-c3ccccn3)cc12	none (no result: NR5A2 inv ag, SRC3 inh, NCOA1 inh)
O=C(NC1CCCCC1)c1n[nH]c2c1CCCCC2	NR2F2 inh 50.0, SRC2 inh 57.1 | VP16 Luc counter inactive | NR2F2 inh conf inactive
